According to PubChem BioAssay (NCATS):
Records with an inconclusive call do not appear. Calls of active or inactive are those of the source. Calls come from the whole dose curve; as a rule, active = well fitted cell-killing curve with a large enough effect; inconclusive = small, poorly fitted or top-dose-only effect; inactive = flat fitted curve, though single readings scatter.

experiment: Cell Viability - LYMP1-002 - Assay at 40 hr (AID 994); conditions: LYMP1-002 lymphoblastoid cell viability; series mostly up to 92.2 µM; viability change, negative = cytotoxic: at the top concentration;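 note: 0% = DMSO only and full inhibition = 92 µM tetraoctylammonium bromide; nearly all actives have a fitted effect of over 60% in size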
Text: NIH Chemical Genomics Center [NCGC]
NIH Molecular Libraries Screening Centers Network [MLSCN]
National Institutes of Environmental Health Sciences [NIEHS]
National Toxicology Program [NTP]
We have developed a 1536-well cell-based assay for quantitative high throughput screening (qHTS) against a number of cell lines to determine in vitro cytotoxicity of small molecules. This particular assay uses a human lymphoblastoid cell line (LYMP1-002) purchased from Coriell Institute for Medical Research.
NCGC Assay Protocol Summary:
The CellTiter-Glo luminescent cell viability assay (Promega) is a homogeneous method to measure the number of viable cells in culture. The end point readout of this assay is based on quantitation of intracellular ATP, an indicator of metabolic activity, using the luciferase reaction. Luciferase catalyzes the oxidation of beetle Luciferin to oxyluciferin and light in the presence of ATP. The luminescent signal is proportional to amount of ATP present.
Using the CellTiter-Glo luminescent cell viability assay, the amount of cellular ATP was measured in the lymphoblastoid cell line with complete culture medium following compound treatment for 40 hours. The assay was performed in opaque white Kalypsys 1536-well plates. In the screen, tetraoctylammonium bromide was used as positive control. Library compounds were measured for their ability to cause acute toxicity in the cell line, as reflected by a decrease in intracellular ATP levels, in a concentration-dependent manner. […] AC50 values were determined from concentration-response data modeled with the standard Hill equation.
qHTS protocol for CellTiter Glo lymphoblastoid cellular assay
[Step] [Parameter] [Value] [Description]
1. Reagent; 5 uL; 2500 lymphoblastoid cells/well
2. Time; 5 hr; 37 C incubation
4. Controls; 23 nL; Tetraoctylammonium bromide 6.4pM to 92 uM
5. Time; 40 hr; 37 C incubation
6. Reagent; 5 uL; CellTiter Glo reagent
7. Time; 30 min; Room Temperature
8. Detection; Luminescence; Viewlux plate reader
Keywords: cell viability, cytotoxicity, lymphoblastoid cell line, luminescence, NTPHTS, NTPHTS_NCGC, NIEHS, DSSTox, MLSMR, MLSCN, NIH Roadmap, qHTS, NCGC

SMILES	viability change, negative = cytotoxic
Nc1ccc(S(=O)(=O)c2ccc(N)cc2)cc1	-3.77% (inactive)
CC(=O)OCC(COC(C)=O)OC(C)=O	-0.646% (inactive)
CCCCOC(=O)c1ccc(N)cc1	-16.4% (inactive)
CC(=O)Nc1ccc(C(=O)O)cc1	1.16% (inactive)
O=C1c2cccc(O)c2C(=O)c2c(O)cccc21	-5.1% (inactive)
O=C(c1ccccc1)C(O)c1ccccc1 (configuration not stated)	-3.07% (inactive)
CC1CC(OC(=O)c2ccccc2O)CC(C)(C)C1 (configuration not stated)	-11.8% (inactive)
O=C(O)CCCCC1CCSS1 (configuration not stated)	2.95% (inactive)
FC(F)(F)C(Cl)Br (configuration not stated)	0.213% (inactive)
Cc1cc(=O)[nH]c(=S)[nH]1	-7.36% (inactive)
Cc1c(N(C)C)c(=O)n(-c2ccccc2)n1C	2.28% (inactive)
Cc1cc(C)nc(NS(=O)(=O)c2ccc(N)cc2)n1	-6.14% (inactive)
CC(=O)Nc1ccccc1	-6.65% (inactive)
CC(=O)NS(=O)(=O)c1ccc(N)cc1	-2.23% (inactive)
C=CCNC(N)=S	-10.3% (inactive)
COc1ccc(O)cc1	-6.1% (inactive)
O=C1C(c2[nH]c3ccccc3c2O)=Nc2ccccc21	-13.7% (inactive)
CCCCCCCC(=O)OCC(COC(=O)CCCCCCC)OC(=O)CCCCCCC	-9.6% (inactive)
CC(=O)Nc1cccc(O)c1	0.532% (inactive)
CCCC(O)C(CC)CO (configuration not stated)	-0.119% (inactive)
CCN(CC)C(=O)c1cccc(C)c1	-6.76% (inactive)
CCCCCC(N)=O	-2.7% (inactive)
